Source: PubChem BioAssay
CYP2C9 inhib = blocks human cytochrome P450 2C9; inhibition, % at 5 µM; P11712; CYP2C9 Supersomes, luciferin-H conversion, luminescence; AID 777; 96,000 tested, 20% active;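 active = blocking of liver enzyme CYP2C9 beyond about 50% at 5 µM, limit read from the data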
CYP2C19 act = increases human CYP2C19 enzyme activity. P33261. recombinant CYP2C19, luciferin-H EGE luminescence; active compounds read high; 0 = fully inhibited enzyme, 1 = untreated enzyme. activation factor at 5 µM. 96,000 tested, under 10 active. AID 1025;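 active = activation factor of at least 2 at 5 µM in the primary screen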
Target sequence (P33261 whole entry, looked up): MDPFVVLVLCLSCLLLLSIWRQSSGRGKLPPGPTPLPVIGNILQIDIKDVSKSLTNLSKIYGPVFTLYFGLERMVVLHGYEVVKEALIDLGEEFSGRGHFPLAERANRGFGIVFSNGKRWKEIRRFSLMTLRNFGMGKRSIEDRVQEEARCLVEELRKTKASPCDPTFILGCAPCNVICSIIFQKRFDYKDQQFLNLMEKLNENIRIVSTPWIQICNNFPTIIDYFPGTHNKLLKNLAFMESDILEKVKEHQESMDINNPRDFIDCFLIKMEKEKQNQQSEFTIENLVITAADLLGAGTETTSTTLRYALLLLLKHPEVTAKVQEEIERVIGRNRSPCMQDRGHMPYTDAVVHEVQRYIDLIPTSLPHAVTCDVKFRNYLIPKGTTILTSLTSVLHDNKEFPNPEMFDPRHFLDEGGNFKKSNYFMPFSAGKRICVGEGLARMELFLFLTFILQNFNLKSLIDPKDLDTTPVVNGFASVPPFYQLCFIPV
CYP2C9 activ = increases human cytochrome P450 2C9 activity; recombinant CYP2C9, luciferin-H conversion, luminescence; active compounds read high; factor 1 = untreated enzyme, 0 = blocked; activation factor at 5 µM; 96,000 tested, 1.4% active; AID 1024;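 active = activation factor of 2 or more for CYP2C9 at a 5 µM dose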
Cav32 inh = inhibitors of human Cav3.2 T-type calcium channel; Cav3.2-expressing cells, Fluo-4 calcium fluorescence FDSS; active compounds read low; B-score at 10 µM; 100,000 tested, 4% active; AID 449739;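 active = single-dose well whose peak fluorescence ratio is a statistical outlier from its plate by either plate-standardised score or position-corrected B-score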
CYP2C19 inh = human CYP2C19 inhibition; CYP2C19 Supersomes, luciferin-H EGE luminescence, 30 min; inhibition, % at 5 µM; 96,000 tested, 21% active; AID 778;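 active = CYP2C19 inhibition above a set limit at 5 µM in the primary screen, cut at about 50% in these data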
Large screens that a line does not name were inactive. Only some compounds are listed: those with a hit (about 27% of all), similar ones and a draw of the others.

CCCCN(C)CCNC(=O)Cn1c(=O)sc2ccccc21	none
CSc1oc(-c2ccccc2)nc1S(=O)(=O)c1ccc(C)cc1	none
CCn1c(N)c(C(=O)NCc2ccc3c(c2)OCO3)sc1=S	CYP2C9 inhib 63, CYP2C19 inh 51
COc1ccc(NC(=O)N2CCn3c2nc2ccccc23)cc1	CYP2C9 inhib 70.8
COc1ccc(-c2cn3nc4c(nc3n2)CCCC4)cc1	none (no result: Cav32 inh)
O=C(CSc1nnnn1-c1ccccc1)c1cc2ccccc2oc1=O	CYP2C9 inhib 60.4
COc1ccc(CN2C(=O)[C@@H]3C(c4ccccc4Cl)=NO[C@@H]3C2=O)cc1	CYP2C9 inhib 70.0, CYP2C19 inh 86.8
CC(C)N=C(Nc1ccccc1)c1cccnc1	none
CCNC(=S)N/N=C/c1ccco1	none
O=C(Nc1ccc(S(=O)(=O)Nc2ccccc2)cc1)C1COc2ccccc2O1 (centres undefined)	Cav32 inh -3.8 (no result: CYP2C9 inhib, CYP2C19 act, CYP2C9 activ, CYP2C19 inh)
CCOC(=O)Cc1csc(NC(=O)c2sc3nc4ccc(CC)cc4cc3c2N)n1	CYP2C9 inhib 63
COc1cc(S(=O)(=O)NC2CCCCC2C)ccc1Cl (centres undefined)	CYP2C19 inh 97
Cc1nc2nc(-c3cccs3)cn2nc1C	CYP2C19 inh 61.9 (no result: Cav32 inh)
Cc1ccc(C)c(CSc2nnc([C@@H](N)C(C)C)o2)c1	CYP2C19 inh 99.8
N/C(=N\OS(=O)(=O)c1ccc(Br)cc1)c1ccncc1	CYP2C9 inhib 58
COc1ccc2c(c1)c(C(O)CN1CCC3(CC1)OCCO3)c(C)n2C (centres undefined)	none
CCOCCCNC(=O)C(c1ccccc1)N(Cc1ccc2c(c1)OCO2)C(=O)CNC(C)=O (centres undefined)	none
O=S(=O)(c1ccc2nc(COc3ccc(Cl)cc3Cl)[nH]c2c1)N1CCOCC1	CYP2C9 inhib 58, CYP2C19 inh 51
CCN1C(=O)c2cccc3c(S(=O)(=O)Nc4ccncc4)ccc1c23	CYP2C9 inhib 66
Cc1ccc(S(=O)(=O)N(C)CC(=O)Nc2ccncc2)cc1	CYP2C9 inhib 63, CYP2C19 inh 100
O=S(=O)(c1ccccc1F)N1CCN(Cc2nc3ccccc3[nH]2)CC1	CYP2C19 inh 55
O=C1CC(c2ccccc2)c2c(O)cc(O)cc2O1 (centres undefined)	CYP2C9 inhib 78.6, CYP2C19 inh 63.1
O=C(CSc1nnnn1C1CCCCC1)NCc1ccccc1	CYP2C9 inhib 62, CYP2C19 inh 62
CC(=O)C1=C(O)C(=O)N(c2nccs2)C1c1ccc(Br)cc1 (centres undefined)	CYP2C9 inhib 57
O=C1SC(c2ccccc2)=C/C1=C\N1CCCCC1	CYP2C19 inh 57
O=S(=O)(NC1CCCC1)c1ccc(S(=O)(=O)N(Cc2cccs2)CC2CCCO2)cc1 (centres undefined)	CYP2C9 inhib 97, CYP2C19 inh 97
COc1cccc(-n2nc(C(=O)N3CC(C)CC(C)C3)c3ccccc3c2=O)c1 (centres undefined)	CYP2C9 inhib 58
COc1ccc(S(=O)(=O)NC(CC(=O)NCc2ccco2)C(C)C)cc1 (centres undefined)	CYP2C19 inh 61 (no result: Cav32 inh)
COc1ccc(OC)c(C2CC(=O)N3CN(c4ccccc4F)CSC3=C2C#N)c1 (centres undefined)	CYP2C9 inhib 89
O=C(NC1CC1)c1ccc(CS(=O)(=O)c2c(Cl)cccc2Cl)o1	none
CCOC(=O)c1oc2ccc3c(c2c1C)C(=O)CC1(CCN(C(=O)OCC)CC1)O3	CYP2C9 inhib 51.0, CYP2C19 inh 52.1
Cc1ccc2[nH]c3c(=O)n(CCN4CCOCC4)cnc3c2c1	none
COC(=O)c1c(C(=O)OC)c(C)n(Cc2ccco2)c1C	none
CN(Cc1ccccc1)S(=O)(=O)c1ccc(NC(=O)C2CCCO2)cc1 (centres undefined)	CYP2C9 inhib 55
Cc1ccnc(N2CCC(C(=O)Nc3ccc4c(c3)CCC4)CC2)n1	none
CCOC(=O)C1=C(CC)Nc2ccccc2N=C1NC(=O)Cn1cnc2ccccc2c1=O	none
C=C(C)C(=O)Nc1cccc(C2=NOC3(C2)C[C@@H](C(N)=O)N(C(=O)[C@H]2CCC(=O)N2)C3)c1 (some centres undefined)	none (no result: CYP2C9 inhib, CYP2C19 act, CYP2C9 activ, CYP2C19 inh)
Cc1ccccc1NC(=O)Cc1ccccc1	none (no result: CYP2C9 inhib, CYP2C19 act, CYP2C9 activ, CYP2C19 inh)
CC(C)CNC(=S)NC1CC2CCCC(C1)N2Cc1cccs1 (centres undefined)	none
CCOc1ccc(NC(=O)C2CSC(c3ccncc3)=N2)cc1 (centres undefined)	none (no result: CYP2C9 inhib, CYP2C19 act, CYP2C9 activ, CYP2C19 inh)
CC(C)NC(=O)Cn1nnc(-c2ccc(Cl)cc2)n1	none (no result: Cav32 inh)
CCOC(=O)CSc1nc2ccccc2n1CC(=O)N1CCN(c2ccccc2)CC1	none
CCC(CC)C(=O)NCCc1ccc(OC)cc1	CYP2C9 inhib 59, CYP2C19 inh 77
O=C(NCC1CCCO1)c1cccc(N2C(=O)C3C4C=CC(C4)C3C2=O)c1 (centres undefined)	none
